Reference: the supplement of paper PMC7530171
Structures can show the parent of a compound that is named as a salt. ± gives the standard deviation.

These compounds were tested on THP-1 macrophages infected with Mycobacterium tuberculosis H37Rv (assay: intracellular M.tb growth inhibition relative to DMSO (0) and 4 uM bedaquiline (100); higher = stronger inhibition of intracellular bacterial growth). Conditions: 10 µM; 4 days.
Procedure: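 OICR kinase inhibitor library screened in duplicate at 10 uM against THP-1 macrophages (PMA-differentiated) infected with M. tuberculosis H37Rv-pTEC27 (tdTomato RFP), 4 days at 37 C. Rows with complete host cell loss (placeholder inhibition 0, cell loss 100) were removed.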
In the case of `Nc1nccc(-c2c(-c3ccc(F)cc3)ncn2C2CCCCC2)n1`, the “intracellular M.tb growth inhibition” value is reported as 42.4 ± 13%.
With `O=c1c(-c2ccc(O)cc2)coc2cc(O)cc(O)c12` [Genistein] the “intracellular M.tb growth inhibition” value was 10.7 ± 10%.
In the case of `Cc1ccc(NC(=O)c2ccc(CN3CCN(C)CC3)cc2)cc1Nc1nccc(-c2cccnc2)n1` [Imatinib Mesylate], the “intracellular M.tb growth inhibition” value is reported as 54.9 ± 5%.
In the case of `Nc1ccc(-c2cccc3c(=O)cc(N4CCOCC4)oc23)cc1`, the “intracellular M.tb growth inhibition” value is reported as -49 ± 35%.
In the case of `Cc1cc(N2CCOCC2)cc2[nH]c(-c3c(NC[C@@H](O)c4cccc(Cl)c4)cc[nH]c3=O)nc12`, the “intracellular M.tb growth inhibition” value is reported as -36.6 ± 15%.
With `CO[C@@H]1[C@H](N(C)C(=O)c2ccccc2)C[C@H]2O[C@]1(C)n1c3ccccc3c3c4c(c5c6ccccc6n2c5c31)C(=O)NC4` the “intracellular M.tb growth inhibition” value was 60.7 ± 13%.
For `C[C@@H](N)[C@H]1CC[C@H](C(=O)Nc2ccncc2)CC1`, the “intracellular M.tb growth inhibition” value was -59.3 ± 110%.
`COc1cc(OC)c(/C=C/S(=O)(=O)Cc2ccc(OC)c(NCC(=O)O)c2)c(OC)c1` was tested, and the “intracellular M.tb growth inhibition” value was -33.5 ± 120%.
With `CCN1/C(=C/C(C)=O)Sc2ccc(OC)cc21` the “intracellular M.tb growth inhibition” value was -98.4 ± 120%.
For `O=C1c2ccc(O)c(O)c2C(=O)c2c(O)ccc(O)c21` [Quinalizarin], the “intracellular M.tb growth inhibition” value was -115 ± 210%.
`CNC(=O)c1ccccc1Sc1ccc2c(/C=C/c3ccccn3)n[nH]c2c1` [Axitinib] was tested, and the “intracellular M.tb growth inhibition” value was 33.9 ± 1.6%.
`COc1cc2ncc(-c3ccccc3)nc2cc1OC` [Tyrphostin AG-1296] was tested, and the “intracellular M.tb growth inhibition” value was 1.21 ± 2%.
For `CN1CCC(COc2cnc(-c3cccc(Cn4nc(-c5cccc(C#N)c5)ccc4=O)c3)nc2)CC1`, the “intracellular M.tb growth inhibition” value was 48.3 ± 68%.
In the case of `Cn1cc(-c2ccc3nnc(Sc4ccc5ncccc5c4)n3n2)cn1`, the “intracellular M.tb growth inhibition” value is reported as -164 ± 130%.
With `COc1cc(OC2CCN(C)CC2)ccc1Nc1ncc2c(n1)n(C1CCCC1)c(=O)n2C` the “intracellular M.tb growth inhibition” value was -17.7 ± 25%.
With `Nc1nc(OCC2CCCCC2)c2[nH]cnc2n1` the “intracellular M.tb growth inhibition” value was -15.1 ± 19%.
In the case of `Cc1c[nH]c(/C=C2\C(=O)Nc3ccccc32)c1CCC(=O)O`, the “intracellular M.tb growth inhibition” value is reported as 27.3 ± 23%.
`CC(C)n1nc(-c2cc3cc(O)ccc3[nH]2)c2c(N)ncnc21` was tested, and the “intracellular M.tb growth inhibition” value was 14.1 ± 20%.
In the case of `Cn1cc(-c2cnc3ccc4ccc(CS(=O)(=O)NCc5ccccn5)cc4c(=O)c3c2)cn1`, the “intracellular M.tb growth inhibition” value is reported as -162 ± 230%.
For `N#CC(=C(/N)Sc1ccccc1N)/C(C#N)=C(/N)Sc1ccccc1N`, the “intracellular M.tb growth inhibition” value was 13.3 ± 58%.
`CN(C)C/C=C/C(=O)Nc1cc2c(Nc3ccc(F)c(Cl)c3)ncnc2cc1O[C@H]1CCOC1` was tested, and the “intracellular M.tb growth inhibition” value was 18.3 ± 3%.
For `FC(F)(F)c1ccc(/C=C/c2nc(COc3ccc(CCCCn4ccnn4)cc3)co2)cc1` [Mubritinib], the “intracellular M.tb growth inhibition” value was -50.5 ± 170%.
In the case of `CCN(CC)CCCCN1c2ccccc2Oc2ccc(Cl)cc21` [10-DEBC hydrochloride], the “intracellular M.tb growth inhibition” value is reported as 123 ± 1.9%.
With `O=C(C=Cc1ccccc1)NC(NC(=S)Nc1ccc(Cl)cc1)C(Cl)(Cl)Cl` (stereo not given) the “intracellular M.tb growth inhibition” value was 12.9 ± 18%.
With `Cc1[nH]c(/C=C2\C(=O)Nc3cc(-c4ccccc4)ccc32)c(C)c1CCC(=O)O` the “intracellular M.tb growth inhibition” value was -5.41 ± 25%.
With `COc1cc(Oc2ccnc3cc(OC)c(OC)cc23)ccc1NC(=O)NC(C)c1nccs1` (racemic) the “intracellular M.tb growth inhibition” value was -40.9 ± 140%.
For `NC(=O)c1sc2c([N+](=O)[O-])cc(C(F)(F)F)cc2[n+]1[O-]` [Cyclapolin 9], the “intracellular M.tb growth inhibition” value was -65.9 ± 140%.
In the case of `Nc1cc(N)c(N)cc1N` [FAK Inhibitor 14], the “intracellular M.tb growth inhibition” value is reported as 6.73 ± 56%.
`CO[C@@H](C(=O)N1Cc2[nH]nc(NC(=O)c3ccc(N4CCN(C)CC4)cc3)c2C1)c1ccccc1` was tested, and the “intracellular M.tb growth inhibition” value was -228 ± 250%.
In the case of `O=C1NCCCc2c1oc1ccc(O)cc21`, the “intracellular M.tb growth inhibition” value is reported as 11 ± 28%.
With `Cc1cc(C(=O)N2CCN(c3cccc(Cl)c3)CC2)n(-c2ccccc2)n1` the “intracellular M.tb growth inhibition” value was -17.5 ± 0.18%.
`CCc1nc(-c2cccc(C)c2)c(-c2ccnc(NC(=O)c3ccccc3)c2)s1` was tested, and the “intracellular M.tb growth inhibition” value was 0.0588 ± 120%.
With `COc1cc2nccc(Oc3ccc(NC(=O)Nc4ccc(F)cc4F)c(F)c3)c2cc1OC` the “intracellular M.tb growth inhibition” value was 25.2 ± 4.6%.
In the case of `CN(C)c1ccc(/C=C2/C(=O)Nc3ccccc32)cc1`, the “intracellular M.tb growth inhibition” value is reported as 5.91 ± 3.3%.
In the case of `COc1cc(Nc2ncc(F)c(Nc3ccc4c(n3)NC(=O)C(C)(C)O4)n2)cc(OC)c1OC`, the “intracellular M.tb growth inhibition” value is reported as -164 ± 230%.
With `CN(C)Cc1cccc(N=C(c2ccccc2)c2c(O)[nH]c3cc(C(=O)N(C)C)ccc23)c1` the “intracellular M.tb growth inhibition” value was -213 ± 320%.
With `C=CCn1c(=O)c2cnc(Nc3ccc(N4CCN(C)CC4)cc3)nc2n1-c1cccc(C(C)(C)O)n1` the “intracellular M.tb growth inhibition” value was -188 ± 280%.
With `Cc1cnc(-c2cnc(NCCNc3ccc(C#N)cn3)nc2-c2ccc(Cl)cc2Cl)[nH]1` the “intracellular M.tb growth inhibition” value was 7.29 ± 24%.
For `C[S+]([O-])c1ccc(-c2nc(-c3ccc(F)cc3)c(-c3ccncc3)[nH]2)cc1` (stereo not given), the “intracellular M.tb growth inhibition” value was 14.3 ± 12%.
For `O=c1cc(-c2cccc3c2Sc2ccccc2S3)oc(N2CCOCC2)c1`, the “intracellular M.tb growth inhibition” value was 3.07 ± 24%.
